Results reported in the supplement of paper PMC12340641.
Structures can show the parent of a compound that is named as a salt.

Each compound was assayed on HEK293FT dCK*-IKZF1 (assay: relative growth recovery (pomalidomide 10 uM = 100%, DMSO = 0%); higher = more growth rescue (IKZF1 fusion degradation)). Conditions: compound concentration: 5 uM; AraC concentration: 0.3 uM; overnight pretreatment + 4 days AraC.
Summary of the method: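 On day 5, whole-well imaging was used to count Hoechst 33342-stained nuclei of HEK293FT cells stably carrying a deoxycytidine kinase–IKZF1 fusion. These cells had received 5 μM compound 2 h after seeding, followed after overnight at 37 °C by a nucleoside suicide substrate at 0.3 μM plus medium for 4 days. Growth recovery was normalised on each plate against a reference degrader and vehicle, which defined 100% and 0%, and values are duplicate means from separate days.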

Compound	relative growth recovery [%]
CCC(=N\O)/C(C)=C/c1ccc(F)cc1	-0.58
O=C(O)c1ccc(S(=O)(=O)N(Cc2ccc(OC(F)(F)F)cc2)c2ncc(C(F)(F)F)cc2Cl)cc1	2.16
O=C(Nc1ccc2[nH]ccc2c1)c1ccccc1	-0.01
Clc1ccc(C(Cn2ccnc2)OCc2csc3c(Cl)cccc23)c(Cl)c1 (stereo not drawn) [Sertaconazole nitrate]	3.33
Cc1noc(C)c1-c1ccc(-c2cc(C(N)=O)c(NC(N)=O)s2)c(O[C@H]2CCNC2)c1	3.93
CCCCCCCC/C=C\CCCCCCCC(=O)NCCO [oleoylethanolamide]	1.78
Nc1nnc(-c2cccc(Cl)c2Cl)c(N)n1	-1.71
CC(C)COCC(CN(Cc1ccccc1)c1ccccc1)N1CCCC1 (stereo not drawn) [bepridil]	-1.14
CO[C@H]1/C=C/O[C@@]2(C)Oc3c(C)c(O)c4c(O)c(c5c(c4c3C2=O)=NC2(CCN(CC(C)C)CC2)N=5)NC(=O)C(C)=CC=CC(C)[C@H](O)[C@@H](C)[C@@H](O)[C@@H](C)[C@H](OC(C)=O)[C@@H]1C (stereo partly drawn) [Rifabutin]	-0.05
C/C(=N/Nc1nnc2c(n1)[nH]c1c(C)cccc12)c1ccccn1	-12.6
OC1=C(C[C@]([C@](CO)=O)(O)C[C@@H]4O[C@@]5([H])C[C@H](N)[C@H](O)[C@H](C)O5)C4=C(O)C3=C1C(C2=CC=CC(OC)=C2C3=O)=O [doxorubicin]	-13.8
CCc1nc(N)nc(N)c1-c1ccc(Cl)cc1	-0.245
COc1cc([C@@H]2c3cc4c(cc3[C@@H](O[C@@H]3O[C@@H]5CO[C@@H](C)O[C@H]5[C@H](O)[C@H]3O)[C@H]3COC(=O)[C@H]23)OCO4)cc(OC)c1O [Etoposide]	-12.5
Cc1cc([C@H](C(=O)N2C[C@H](O)C[C@H]2C(=O)N[C@@H](CC(=O)N2CCC(C#Cc3ccc(C(=O)N[C@H]4C(C)(C)[C@H](Oc5ccc(C#N)c(Cl)c5)C4(C)C)cc3)CC2)c2ccccc2)C(C)C)on1	-0.74
CO[C@@H]1[C@@H](OC2O[C@H](C)[C@@H](O[C@H]3C[C@@](C)(O)[C@@H](O)[C@H](C)O3)[C@H](N(C)C)[C@H]2O)[C@@H](CC=O)C[C@@H](C)[C@@H](O[C@H]2CC[C@H](N(C)C)[C@@H](C)O2)/C=C/C=C/C[C@@H](C)OC(=O)C[C@H]1O (stereo partly drawn)	2.43
O=C1c2ccccc2-c2n[nH]c3cccc1c23 [pyrazolanthrone]	-5.03
S=C(NCc1ccc2c(c1)OCO2)N1CCN(c2ncnc3c2oc2ccccc23)CC1 [Amuvatinib (MP-470)]	-0.14
Clc1ccccc1C(c1ccccc1)(c1ccccc1)n1ccnc1 [Clotrimazole]	1.77
COC(=O)Nc1ccc(-c2nc(N3CCOCC3)c3cnn(C4CCN(Cc5cccnc5)CC4)c3n2)cc1	-12.9

Compound	relative growth recovery [%]
Oc1c(Cl)cc(Cl)c2cccnc12	-0.1
CSCC[C@H](N)C(=O)O [L-methionine]	1.19
COC(=O)Nc1nc2cc(C(=O)c3cccs3)ccc2[nH]1 [nocodazole]	-11.6
CCc1nc(N)nc(N)c1-c1ccc(Cl)cc1 [Pyrimethamine]	-1.87
O=C(CCCCCCC(=O)NO)NO	-0.655
O=C(Nc1ccc(Cl)cc1)Nc1ccc(Cl)c(Cl)c1 [Triclocarban]	-1.68
O=C(O)c1cc(N=Nc2ccc(O)c(C(=O)O)c2)ccc1O [Olsalazine Na]	-1.08
CCCCCCCCCCCCCCCC[N+](C)(C)CCN(Cc1ccc(OC)cc1)c1ncccn1 [thonzonium bromide]	-10.3
COc1nccnc1NS(=O)(=O)c1ccc(N)cc1 [sulfametopyrazine]	-1.09
CN1CCN(Cc2ccc(-c3cnc4[nH]cc(-c5ccc6[nH]ccc6c5)c4c3)cc2)CC1	-11.6
COc1cccc2c1C(=O)c1c(O)c3c(c(O)c1C2=O)C[C@@](O)(C(=O)CO)C[C@@H]3O[C@H]1C[C@H](N)[C@@H](O)[C@H](C)O1 [Epirubicin Hydrochloride]	-13.7
C=C1/C(=C\C=C2/CCC[C@]3(C)[C@@H]([C@H](C)CCCC(C)(C)O)CC[C@@H]23)C[C@@H](O)C[C@@H]1O [Calcitriol (Rocaltrol)]	4.81
Nc1ccc2cc3ccc(N)cc3nc2c1	-15
COc1ccc(CCCOC(Cn2ccnc2)c2ccc(OC)cc2)cc1 (stereo not drawn)	-9.78
C=C1C(=O)O[C@@H]2C[C@@]3(C)CCC[C@H](C)C3=C[C@H]12 [alantolactone]	-7.37
CCCSc1ccc2[nH]c(NC(=O)OC)nc2c1 [Albendazole]	-0.675
CC[C@@]1(O)C(=O)OCc2c1cc1n(c2=O)Cc2cc3c(N)cccc3nc2-1 [9-aminocamptothecin]	-12.4
CCN(CC)CCCC(C)Nc1c2ccc(Cl)cc2nc2ccc(OC)cc12 (stereo not drawn)	-13.4
CCCCNC(=O)NS(=O)(=O)c1ccc(C)cc1	-3.39
